# Hit rate of the full screen: of about 91,000 compounds, about 130 (0.14%) were called active. Not shown: some 3% with an inconclusive outcome. Calls follow the shape of the dose curve; as a rule, active = well fitted inhibition curve with a large enough effect; inconclusive = small, poorly fitted or top-dose-only effect; inactive = flat fitted curve, though single readings scatter. The entries come from a sample that favours actives as a whole.
# Tested on: Uracil-DNA glycosylase
# Assay: Primary qHTS assay for inhibitors of Activation Induced Cytidine Deaminase (AID): UDG Counterscreen signal; also: nearly all actives have a fitted effect of over 65% in size
# Settings: FRET deamination/UDG coupled assay, UDG read, 4 h; series mostly up to 115 µM; activity change, negative = inhibition: at the top concentration
# Text: Assay Provider (PI) Patricia Gearhart Ph.D.
# National Institute on Aging
# National Institute of Health (NIH), Bethesda, MD
# Assay Provider (PI) Rahul Kohli Ph.D.
# Perelman School of Medicine
# University of Pennsylvania, Philadelphia, PA
# Activation-Induced Deaminase (AID) is a cytosine deaminase which converts cytosine into uracil within stretches of ssDNA. The presence of uracil in DNA initiates a cascade of mutagenic DNA repair to introduce point mutations and DNA double strand breaks. Specific targeting of AID to the immunoglobulin heavy chain loci (Igh) promotes mutagenesis in the antibody variable region for somatic hypermutation (SHM) or switch regions leading to class switch recombination (CSR). However, AID also plays a role in accumulating unnecessary mutations across the genome. Mis-targeting of AID results in the initiation of tumor development and leads to greater drug resistance among cancer cells when continually expressed. To identify an AID inhibitor, a small molecule library will be screened in collaboration with NCATS core facility at NIH. To confirm biological function, inhibitors will be examined in an in vitro murine B-cell activation assay and subsequent secondary validation screens. Top molecules will be further screened to identify inhibitory efficacy against a wild type primary splenocytes assay. Using these approaches, we hope to identify a small molecule with great efficacy and low toxicity for use as a molecular probe to further characterize AID's intricacies, or even as a therapeutic.
# A FRET based analysis of cytosine deamination, was developed to identify potential inhibitors of AID catalytic activity. This screen has two signal output, Read 1 evaluates the AID inhibition response. The second readout (Read 2) evaluates UDG response and is uses as a counterscreen to exclude false positive inhibitors. Inhibition in AID and inactivity in the UDG signal is the desired outcome for this assay.
# SEQUENCE No. (e.g., 1, 2, 3, etc.); […] (e.g., Cells, Incubation, Reagent, etc.); VALUE; DESCRIPTION
# 1a; Reagent; 3 uL; [4/3x] 1 uM AID/2.67 U/mL UDG
# 1b; Reagent; 3 uL; 2 U/mL UDG
# 1c; Reagent; 3 uL; 1 uM AID
# 2a; Compound; 46 nL; Follow-up plates (0.64 uM - 10 mM)
# 2b; Control; 46 nL; ATA ([…] - 10 mM)
# 3; Time; 10 min; incubation at room temperature
# 5; Time; 4 hr; incubation at room temperature
# 6; Reagent; 4 uL; [2x] 250 mM NaOH
# 7; Time; 15 sec; centrifuge at 1000 rpm
# 8; Time; 30 min; incubation at room temperature
# 9a; Detection; fluorescence (Read 1: AID); EnVision (PerkinElmer) plate reader, 540 excitation and 590 emission filters
# 9b; Detection; fluorescence (Read 2: UDG); EnVision (PerkinElmer) plate reader, 560 excitation and 665 emission filters
# NOTES (numbers refer to sequence above)
# 1a; Reagents were dispensed in a medium-binding black solid-bottom Greiner plates (789176F) using a BioRptr liquid dispenser. Dispense 3 uL of [4/3x] 1 uM AID (provided by Kohli lab) and [4/3x] 2 U/mL UDG (NEB M0280L) into columns 1, 2, 5 to 48.
# 1b; Dispense 3 uL of [4/3x] 2 U/mL UDG into column 3.
# 1c; Dispense 3 uL of [4/3x] 1 uM AID into column 4.
# 2a; Compound (7-points [uM] (0.64; 3.2; 16; 80; 400; 2,000; 10,000; 20,000) double pin-transferred (Dip Factor = 2) using the Kalypsys (Wako USA) pintool equipped with a 1536 pinhead for a final concentration range of 7.32 nM - 114 uM.
# 2b; 10 mM Aurintricarboxylic Acid (Sigma A1895) (ATA, 8-point, n = 2, 1:2.5 dilution in column 2) double pin-transferred (Dip Factor = 2) using the Kalypsys (Wako USA) pintool equipped with a 1536 pinhead for a [final] range of 186 nM - 114 uM.
# 3; Room temperature incubation.
# 4; Dispense 1 uL of substrate mixture from the Kohli lab [4x] […] DJC20 and [4x] 250 nM DJC23 into columns 1 to 48 .
# 5; Room temperature incubation.
# 6; Dispense 4 uL of substrate mixture [2x] 250 mM NaOH into columns 1 to 48.
# 7; Centrifugation step to remove bubbles.
# 8; Room temperature incubation
# 9a; Fluorescence signal (column label AID) was read using the EnVision plate reader. […]
# % is scaled to controls: 0 for no effect and ±100 for the full control effect; potency is read from the fitted curve at half-maximal effect.
SMILES,"activity change, negative = inhibition",Potency
CCCc1c(C(=O)OCC)nnc2c(-c3ccc(Cl)cc3)c(C)nn12,2.06% (inactive),
N#Cc1ccccc1-n1ccnc1,3.71% (inactive),
O=S(=O)(CCN1CCN(c2cnccn2)CC1)c1ccccc1,,inactive
CCCCc1cnc2c(c1SCC(=O)NCC1CCCO1)c(=O)n(C)c(=O)n2C (stereo not given),-5.8% (inactive),
COC(=O)c1c(C)[nH]c(C(=O)CSc2nncs2)c1C,2.52% (inactive),
Cc1ccccc1C(=O)c1cc2ccccc2o1,-4.15% (inactive),
CC(=O)NCc1ccc(C(=O)COc2ccc(C(C)=O)cc2)cc1,-5.52% (inactive),
Cc1[nH]c2ccccc2c1/C=N/c1sc2c(c1C#N)CCC(C)C2 (stereo not given),3.48% (inactive),
COCCn1c(C)cc(C(=O)C(=O)Nc2nnc(COc3cc(C)ccc3C)s2)c1C,-9% (inactive),
COC(=O)Cn1cnc2c(sc3nc(C4CCCCC4)c4c(c32)CCC4)c1=O,2.71% (inactive),
Fc1ccc(NCC23CC4CC(CC(C4)C2)C3)cc1,-2.91% (inactive),
Cc1ccc2cccc(NC(=O)c3ccccc3C)c2n1,-2.94% (inactive),
O=[N+]([O-])c1cc(S(=O)(=O)Nc2ccccc2NS(=O)(=O)c2cccs2)ccc1Cl,-0.862% (inactive),
COc1ccc(NC(NC(=O)C(C)C)C(Cl)(Cl)Cl)cc1 (stereo not given),-4.93% (inactive),
CC(C)=CC(=O)Nc1ccccc1SC1CCCC1,-4.3% (inactive),
Cc1cc(C(=O)O)cc(S(=O)(=O)Nc2ccc(Cl)c3cccnc23)c1C,2.05% (inactive),
NCc1ccc(CN2CCCCCCC2)cc1,2.92% (inactive),
CCCc1cc(=O)oc2c(C)c(OCC(=O)NCc3ccccn3)ccc12,2.15% (inactive),
O=C(C1=COCCO1)N1CCN(c2ccccc2)CC1,-24.2% (inactive),
CN(Cc1ccc2c(c1)OCCO2)CC(O)COc1ccccc1C(C)(C)C (stereo not given),-12.4% (inactive),
CCCCn1c(=O)[nH]c(=O)c2c1nc(COC(=O)c1cc(C)ccc1C)n2CCC,-5.99% (inactive),
Cn1c(=O)c2c(ncn2CC(=O)OCc2ccccc2F)n(C)c1=O,-7.56% (inactive),

SMILES,"activity change, negative = inhibition",Potency
Oc1ccc(Cl)cc1C=NCc1ccc(F)cc1Cl,5.13% (inactive),
Cc1ccc(-n2c(SCC(=O)Nc3cccc(F)c3)nc3c(=O)[nH]cnc32)cc1,3.06% (inactive),
COc1cc(SC)ccc1C(=O)Oc1cccc(F)c1,-2.38% (inactive),
COc1ccc(NS(=O)(=O)c2cc3c4c(c2)CC(=O)N4CCC3)cc1Cl,,89.1 µM (active)
CCc1c(C)sc(NC(=O)c2cccc3ccccc23)c1C#N,-6.9% (inactive),
CC1CCC(NC(=O)/C=C/c2ccc(C(=O)NC3CC3)cc2)CC1 (stereo not given),-3.82% (inactive),
Cc1ccc(C(CNC(=O)c2cc(-c3ccccc3)on2)N2CCC(C)CC2)o1 (stereo not given),-1.82% (inactive),
CCCc1ccc(OC(=O)c2ccc3c(c2)-c2ccccc2C3=O)cc1,-5.71% (inactive),
N#Cc1cccc(C(=O)OCc2cccnc2)c1,4.57% (inactive),
COc1ccc(CCN2CNc3c(c(=O)[nH]c(=O)n3-c3ccccc3Cl)C2)cc1OC,0.816% (inactive),
CCN(CC)S(=O)(=O)c1ccc([N+](=O)[O-])cc1,-6.65% (inactive),
OC(Cc1c[nH]c2ccccc12)(c1ccccc1)c1ccccc1,-6.36% (inactive),
O=C(CCC1CCCC1)N1CCN(CC2CC=CCC2)CC1 (stereo not given),-5.57% (inactive),
Cc1[nH]c2ccccc2c1C(=O)C(C)Sc1nnnn1C1CCCC1 (stereo not given),-0.262% (inactive),
CCCCc1c/c(=N\O)oc2cc3occ(C)c3cc12,-7.72% (inactive),
COc1ccccc1NC(=O)CSc1nc2c(=O)[nH]cnc2n1-c1ccccc1,-13.3% (inactive),
COc1ccc2c(c1)c(N1CCCC1=O)c(C(=O)Nc1ccc(OC)c(Cl)c1)n2C,2% (inactive),
CC(OC(=O)c1cc(=O)c2ccccc2o1)C(=O)Nc1cc(C(F)(F)F)ccc1Cl (stereo not given),3.41% (inactive),
CN(Cc1ccccc1)c1ncnc2onc(-c3ccc(F)cc3)c12,-13.7% (inactive),
C=CCn1c(SC(C)C(=O)OC)nc2c1c(=O)[nH]c(=O)n2C (stereo not given),-1.33% (inactive),
CC(C)(C)c1ccccc1OCC(=O)Nc1cccc(C#N)c1,-9.25% (inactive),
O=C1/C(=C/c2cccc(Br)c2)CCc2ccccc21,-7.11% (inactive),

SMILES,"activity change, negative = inhibition",Potency
CC(=O)c1c(C)[nH]c(C(=O)OCC(=O)Nc2ccc(Br)c(C)c2)c1C,6.68% (inactive),
COc1ccc(NC(=O)COc2ccc(F)cc2)c2cccnc12,4.14% (inactive),
O=C(CSc1nc2ccccc2nc1Cc1ccccc1)N1CCCCC1,-22.1% (inactive),
CCOc1cc(C#N)ccc1OC(C)C(=O)c1ccc(OC)cc1 (stereo not given),-1.24% (inactive),
Cc1nc2ccc(C(=O)NCC(=O)NCC(F)(F)F)cc2nc1C,-2.66% (inactive),
O=C(O)c1ccc(Nc2nc(-c3ccc4ccccc4c3)cs2)cc1O,17.7% (inactive),
CN(/C=C/[N+](=O)[O-])c1ccccc1,3.38% (inactive),
Cc1ccc(NC(=O)c2ccc(Cl)cc2N2CCCC2=O)cc1,1.04% (inactive),
CN(/C=C/C(=O)C(F)(F)F)C1(c2ccccc2Cl)CCCCC1=O (stereo not given),-0.265% (inactive),
Cc1csc(CNC(=O)c2cnccn2)n1,-1.93% (inactive),
CCCCCCCc1ccc(-c2ccc(OC)cc2)nc1,9.76% (inactive),
Cc1ccc(C(=O)N2CCCc3cc(C(=O)NCCC(C)C)ccc32)cc1,1.89% (inactive),
CNC(=S)NNC(=O)c1cccc(C)c1,-13.5% (inactive),
COc1ccc(C(=O)/C(C#N)=C\c2ccccc2OC(F)F)cc1,-11.4% (inactive),
CCc1nnc(SCC(=O)Nc2ccc(Cl)c(Cl)c2)n1-n1cccc1,3.88% (inactive),
CCCCCCCCOC(=O)/C(C#N)=C/c1ccc(-c2cccc(C(F)(F)F)c2)o1,-7.64% (inactive),
CS(=O)(=O)Cc1cccc(C(=O)NCc2ccccc2F)c1,-6.76% (inactive),
COc1ccc(C(=O)COC(=O)C(C)Oc2ccc(F)cc2)cc1OC (stereo not given),-15.6% (inactive),
CCc1ccc(N(CC)C(=O)CCn2cnc3onc(-c4ccc(F)cc4)c3c2=O)cc1,,89.1 µM (active)
COc1ccc(NS(=O)(=O)c2ccc(N3C(=O)C(C)CS3(=O)=O)cc2)cc1Cl (stereo not given),-1.04% (inactive),
Cc1ccc(-c2nnc(SCC(=O)Nc3cc(C)on3)n2C2CC2)cc1,-0.087% (inactive),

# Source: PubChem BioAssay AID1347430 (National Center for Advancing Translational Sciences (NCATS), 2020)
